Data on 69 sequences can be found in PubChem BioAssay AID1508600 (Functional Genomics Laboratory (NCATS/FGL), 2020).

About 3,700 (7%) of roughly 53,000 sequences were called active. Many of the other results were omitted from the sample, so actives are more common in it than they were. Values without a mark were called inactive.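 Rule for the calls: active = gene knockdowns whose robust z-score for IL-1 alpha signal is at least 2 or at most -2, so actives lie on both sides; inactive = the rest.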

The test is described as follows: Components of the Cytosolic LPS Sensing Pathway: Gene Identification via Genome-wide siRNA Screen.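 Note: robust z of the log signal after scaling to non-targeting control siRNA wells of the plate.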 The note with it: RAW264.7 macrophages, IL-1a HTRF, actives lie on both sides, screened at 100 nM (by protocol), cells primed 5 h with Pam3CSK4 first. In outline: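 Read-out: IL-1a HTRF on supernatant, divided by plate negative-control median ×100, log-transformed and converted to robust z-score. Cells were RAW264.7 given 100 nM siRNA, Pam3CSK4-primed 5 hours, then LipidA-transfected 24 hour.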
(In general: Time-resolved FRET reads energy transfer from a long-lived donor to a nearby acceptor.)
Regarding GGAGAAAGCUCGAAAAUGGTT against Prpf8, the z-score was -1.61.
To GGAACAGUCGUGGUAAAGUTT against Gnl2 belongs -0.767.
For GGAGUGAAGGGUCAUCCAGTT against Col9a2 the value was 5.07 (active); for GGAAACAACCCAAAGAAUCTT against Slc12a8, -0.343; for GGAAACCCAGAGCAGCAGATT against Tdg, -1.01.
With GGAAGCACUCAGUGCUCUGTT against Igfbp6, the z-score is 2.06 (active).
To CCUUCUAAAUACUGAUUUGTT against Ugt2b38 belongs 0.699; to GGCUUUGAUGUCAGCACUGTT against Ngrn, 0.247.
For GCAUUUCCUAUAAUCGUUGTT against Olfr360 the value was 0.371.
To GGCAUUUACCAAGUUCCUGTT against Olfr522 belongs -1.26.
Consider GGGUAUUUUGACAAUUUGGTT against Lrig3, for which the z-score is -0.576.
To GGCCAUUUAUCCAUGGUUGTT against Zdhhc17 belongs 0.954.
With GGAACAGCAGUUUUUGUUUTT against Rnf44, the z-score is 0.097.
To GGUCCAGAUCAGUUGACAGTT against Srsf5 belongs 0.812; to CCCAAACAGACUAGAUCCGTT against Rab20, 3.37 (active).
For UCACAACUGUCUGUUCUCATT against Klk1b3 the value was -1.19.
Take GGUCACCCUGUUUAGGCCUTT against Fgd3: the z-score was 0.571.
For GGACCAUCCUACAUCGGUCTT against Fpgs the value was 1.02.
To CGGUGCGAUCUCUCAAAGUTT against Cryba4 belongs 2.97 (active).
For GGUUUUAUCUCUUGUGCCCTT against Myl10 the value was -0.565; for GCCUUCAAGCCAAAGAUAGTT against Lin54, -0.582; for GGCUUUCGUUUACAACAAGTT against Naglu, -0.414.
With GCCCUCCGAGAAAAACAUCTT against Gjb5, the z-score was 2.05 (active).
To GGGUGUUUUUAAGUGUCCCTT against Zfp574 belongs 0.475; to GGAGUCCUUUAAGAUUAUATT against Pex13, 1.3; to GUAUGAACCUAACACAUUCTT against Vmn1r188, 0.493.
For the sequence GCUGUCAAAUUAACCUGUGTT against Spin2c, the z-score is -2.31 (active).
For GGCAGAUGAUGGUCCAUGCTT against Tfpi the value was -1.63; for GCUGUUGUAACCAUAACAGTT against Ntsr1, 0.439; for GGAAUCCUCGGCAGAUAAATT against Rpl24, 2.31 (active).
To GGCACCUACAUCCUUAUUGTT against Ptprn belongs -0.16; to CGCAGUUAUAUUCCACCACTT against Slain1, -0.317; to GGAGAGAAACUGCGUGUAATT against Sla, 1.46.
For GGGACCAAAGGAAACUUCATT against Eif2s3y the value was -0.14; for GCGAAAACUUCGGAUCUAUTT against Smarcd2, 1.29.
As to UCAUCGCAACCAUCCACAGTT against Olfr530, the z-score is 0.464.
With GGAGUAAACCUACUGCUCATT against Esam, the z-score was 2.14 (active).
To GGCAGUGCCAAUGAACAAGTT against Elob belongs 0.591; to GCCACUCUUUAAGAAUCUATT against Abcf1, -0.552.
To CCCUCUACUACUGCAUCGUTT against Xkr7 belongs 1.74.
To GCUGUUCCUCUUUCUUUCUTT against Olfr522 belongs 0.315.
For the sequence GGAAAGAAGAUCGAUUACATT against Atp11c, the z-score is 2.22 (active).
To GGUGUAUAGCUGUUGUGGGTT against Dennd2d belongs -1.41; to GGGAGUUCAACUUGAUGUATT against Irf6, -1.45; to CCAUUGAGAUCAGCGACAUTT against Abtb2, -0.748.
For GGCGAACAGAGAGAGUUAGTT against 4921524J17Rik the value was 0.677; for GCCAUUUGAAGGCUUUUGUTT against D130079A08Rik, -0.555; for GGAGGAGACUCAGCAGAUUTT against Gzmn, 2.29 (active).
Turning to GGCGGCAAGCAACAACAAUTT against Ssbp1, the z-score was 0.155.
For the sequence CCCAGAAGAGGUUACAUUUTT against Cd200r4, the z-score was 0.0312.
For GGAAAGCUUGGACAUUAAGTT against Rps6kc1 the value was -0.0887.
For the sequence CCAGAACGCGGAGCAAAUUTT against Sec63, the z-score was 2.13 (active).
For GCUGAAAGAAUUCGUGGACTT against Phf2 the value was 1.69; for GGUUGAGUUGGAUGACCUUTT against Lsm10, -1.91.
Regarding CGGUGACAUUUGUGAAACUTT against Smn1, the z-score is -2.05 (active).
In the case of GGAAACUUCAGACUAGUCATT against Eif2s3y, the z-score was -0.0291.
For CCAGCAUGCAUGAACGAGUTT against Carnmt1 the value was 0.508; for GCAUCCUUUGUCGAAGUGGTT against Clec18a, -0.495; for GCUGAUUUCUCAAACAUGATT against Serpinb10, -0.489.
To GGUGAAGCGAAUUCUCUACTT against Upb1 belongs -0.362; to GGGAAAGUAAUUGAUAAACTT against Mtrr, 0.59.
For GGAGAUCUUCAACUGCCACTT against Rps6kl1 the value was 0.842.
As for GGUCUUCAACCCUGUUUGGTT against Gpsm3, the z-score is 0.329.
To GGUGAUGGAGAAGAGAAGATT against Fam107b belongs 2.88 (active); to GCCAUUAAGGAAAUGUUCUTT against Olfr426, -0.969.
For GCCCAGAGAAUGACCUAUATT against 9130019O22Rik, the z-score is 0.54.
To GGAGAAUGAAGAGUUAGACTT against Nfu1 belongs 0.608; to GCUUCAUCGAACAAGUCGCTT against Pcbd1, 0.715; to GCAGGGUACUGGCUAAAUATT against Cd40, 2.93 (active).
